Experiment [1] deals with T1, Ephrin type-B receptor 1 (Homo sapiens) (UniProt P54762).
T1 sequence (whole entry): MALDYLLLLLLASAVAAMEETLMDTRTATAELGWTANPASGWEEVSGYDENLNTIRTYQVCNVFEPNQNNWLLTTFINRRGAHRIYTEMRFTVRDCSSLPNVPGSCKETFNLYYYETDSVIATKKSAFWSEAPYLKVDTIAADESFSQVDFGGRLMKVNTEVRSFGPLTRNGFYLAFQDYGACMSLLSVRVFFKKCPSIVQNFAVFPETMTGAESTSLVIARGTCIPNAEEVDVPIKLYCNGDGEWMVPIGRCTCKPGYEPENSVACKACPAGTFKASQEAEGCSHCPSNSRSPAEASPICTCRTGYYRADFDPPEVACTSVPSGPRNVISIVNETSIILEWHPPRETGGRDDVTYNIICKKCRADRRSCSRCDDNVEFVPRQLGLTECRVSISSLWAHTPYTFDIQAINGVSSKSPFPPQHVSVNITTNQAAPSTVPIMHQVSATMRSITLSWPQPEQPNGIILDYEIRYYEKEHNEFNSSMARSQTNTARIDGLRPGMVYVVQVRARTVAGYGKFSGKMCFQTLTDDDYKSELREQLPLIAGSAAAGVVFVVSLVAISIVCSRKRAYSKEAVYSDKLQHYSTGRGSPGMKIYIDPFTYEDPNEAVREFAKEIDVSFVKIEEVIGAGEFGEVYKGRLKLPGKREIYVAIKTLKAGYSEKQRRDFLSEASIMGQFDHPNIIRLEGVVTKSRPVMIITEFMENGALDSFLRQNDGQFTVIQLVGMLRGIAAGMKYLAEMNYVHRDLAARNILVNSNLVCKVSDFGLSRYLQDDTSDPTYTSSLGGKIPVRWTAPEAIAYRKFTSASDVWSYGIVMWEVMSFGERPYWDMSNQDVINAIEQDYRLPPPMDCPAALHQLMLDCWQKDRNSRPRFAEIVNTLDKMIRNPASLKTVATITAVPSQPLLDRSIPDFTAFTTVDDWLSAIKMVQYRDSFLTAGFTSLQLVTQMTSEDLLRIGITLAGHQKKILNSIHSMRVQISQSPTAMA
As to conditions: at 10 µM; call rule not given here.

Experiment [2] concerns the target T2, Ephrin type-B receptor 2 (Homo sapiens) (UniProt P29323).
T2 sequence (whole entry): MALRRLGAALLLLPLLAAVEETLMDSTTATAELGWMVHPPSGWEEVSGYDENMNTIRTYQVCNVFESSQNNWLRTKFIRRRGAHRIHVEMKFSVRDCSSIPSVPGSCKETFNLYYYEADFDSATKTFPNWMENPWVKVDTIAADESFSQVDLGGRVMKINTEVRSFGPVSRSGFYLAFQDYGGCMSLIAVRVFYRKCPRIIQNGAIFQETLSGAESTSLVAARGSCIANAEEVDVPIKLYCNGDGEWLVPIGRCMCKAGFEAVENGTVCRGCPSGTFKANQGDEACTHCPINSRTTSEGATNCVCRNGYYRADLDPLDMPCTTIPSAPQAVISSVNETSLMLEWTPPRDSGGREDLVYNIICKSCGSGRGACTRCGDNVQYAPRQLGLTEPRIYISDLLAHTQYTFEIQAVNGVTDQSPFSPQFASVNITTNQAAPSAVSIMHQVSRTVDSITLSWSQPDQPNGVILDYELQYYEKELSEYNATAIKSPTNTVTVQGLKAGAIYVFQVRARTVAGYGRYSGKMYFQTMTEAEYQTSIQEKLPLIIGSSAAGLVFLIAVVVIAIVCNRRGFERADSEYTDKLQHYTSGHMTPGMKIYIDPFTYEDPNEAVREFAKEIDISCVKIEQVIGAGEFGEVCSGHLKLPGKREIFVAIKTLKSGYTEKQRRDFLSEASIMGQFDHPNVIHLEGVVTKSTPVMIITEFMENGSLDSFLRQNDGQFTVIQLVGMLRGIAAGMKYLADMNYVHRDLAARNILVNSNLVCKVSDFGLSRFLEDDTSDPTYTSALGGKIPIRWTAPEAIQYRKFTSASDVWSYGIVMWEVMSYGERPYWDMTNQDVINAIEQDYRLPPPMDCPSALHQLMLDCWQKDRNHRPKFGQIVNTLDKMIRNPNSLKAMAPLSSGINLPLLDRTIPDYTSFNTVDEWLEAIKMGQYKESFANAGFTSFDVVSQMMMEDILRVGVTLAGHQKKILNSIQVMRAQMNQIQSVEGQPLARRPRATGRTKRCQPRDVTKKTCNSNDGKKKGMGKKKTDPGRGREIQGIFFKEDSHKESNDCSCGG
As to conditions: at 1 µM.

Experiment [3] concerns the target T2, Ephrin type-B receptor 2 (Homo sapiens). As to conditions: at 10 µM.
Experiment [4] concerns the target T3, Ephrin type-B receptor 3 (Homo sapiens) (UniProt P54753).
T3 sequence (whole entry): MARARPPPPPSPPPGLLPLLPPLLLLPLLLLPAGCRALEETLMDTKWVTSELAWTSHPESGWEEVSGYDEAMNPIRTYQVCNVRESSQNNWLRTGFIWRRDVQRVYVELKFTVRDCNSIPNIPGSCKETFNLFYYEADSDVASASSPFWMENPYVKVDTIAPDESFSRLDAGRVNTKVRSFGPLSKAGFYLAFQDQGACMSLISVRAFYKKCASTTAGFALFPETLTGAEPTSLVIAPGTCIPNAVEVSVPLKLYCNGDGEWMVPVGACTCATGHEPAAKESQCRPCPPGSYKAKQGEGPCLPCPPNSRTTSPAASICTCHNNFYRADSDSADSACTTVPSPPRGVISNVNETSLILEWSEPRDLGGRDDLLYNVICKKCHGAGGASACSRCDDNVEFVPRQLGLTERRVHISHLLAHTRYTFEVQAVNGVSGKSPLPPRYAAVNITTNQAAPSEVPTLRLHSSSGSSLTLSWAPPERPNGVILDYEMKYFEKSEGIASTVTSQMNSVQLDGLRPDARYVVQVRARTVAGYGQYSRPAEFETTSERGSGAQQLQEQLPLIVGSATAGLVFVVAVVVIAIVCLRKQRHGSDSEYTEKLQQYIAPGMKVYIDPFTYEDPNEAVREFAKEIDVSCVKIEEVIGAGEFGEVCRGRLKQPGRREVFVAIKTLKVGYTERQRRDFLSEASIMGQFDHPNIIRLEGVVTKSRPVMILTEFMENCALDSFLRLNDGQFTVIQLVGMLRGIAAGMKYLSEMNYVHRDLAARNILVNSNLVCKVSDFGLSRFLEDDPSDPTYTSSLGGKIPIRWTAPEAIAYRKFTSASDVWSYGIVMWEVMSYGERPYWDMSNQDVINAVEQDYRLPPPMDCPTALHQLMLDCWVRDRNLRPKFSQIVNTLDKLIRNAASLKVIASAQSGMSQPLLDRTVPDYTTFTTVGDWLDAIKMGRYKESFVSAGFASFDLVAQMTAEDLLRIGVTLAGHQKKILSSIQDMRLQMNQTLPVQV
As to conditions: at 1 µM.

Experiment [5] deals with T3, Ephrin type-B receptor 3 (Homo sapiens). As to conditions: at 10 µM.
The target of experiment [6] is T4, Ephrin type-B receptor 4 (Homo sapiens) (UniProt P54760).
T4 sequence (whole entry): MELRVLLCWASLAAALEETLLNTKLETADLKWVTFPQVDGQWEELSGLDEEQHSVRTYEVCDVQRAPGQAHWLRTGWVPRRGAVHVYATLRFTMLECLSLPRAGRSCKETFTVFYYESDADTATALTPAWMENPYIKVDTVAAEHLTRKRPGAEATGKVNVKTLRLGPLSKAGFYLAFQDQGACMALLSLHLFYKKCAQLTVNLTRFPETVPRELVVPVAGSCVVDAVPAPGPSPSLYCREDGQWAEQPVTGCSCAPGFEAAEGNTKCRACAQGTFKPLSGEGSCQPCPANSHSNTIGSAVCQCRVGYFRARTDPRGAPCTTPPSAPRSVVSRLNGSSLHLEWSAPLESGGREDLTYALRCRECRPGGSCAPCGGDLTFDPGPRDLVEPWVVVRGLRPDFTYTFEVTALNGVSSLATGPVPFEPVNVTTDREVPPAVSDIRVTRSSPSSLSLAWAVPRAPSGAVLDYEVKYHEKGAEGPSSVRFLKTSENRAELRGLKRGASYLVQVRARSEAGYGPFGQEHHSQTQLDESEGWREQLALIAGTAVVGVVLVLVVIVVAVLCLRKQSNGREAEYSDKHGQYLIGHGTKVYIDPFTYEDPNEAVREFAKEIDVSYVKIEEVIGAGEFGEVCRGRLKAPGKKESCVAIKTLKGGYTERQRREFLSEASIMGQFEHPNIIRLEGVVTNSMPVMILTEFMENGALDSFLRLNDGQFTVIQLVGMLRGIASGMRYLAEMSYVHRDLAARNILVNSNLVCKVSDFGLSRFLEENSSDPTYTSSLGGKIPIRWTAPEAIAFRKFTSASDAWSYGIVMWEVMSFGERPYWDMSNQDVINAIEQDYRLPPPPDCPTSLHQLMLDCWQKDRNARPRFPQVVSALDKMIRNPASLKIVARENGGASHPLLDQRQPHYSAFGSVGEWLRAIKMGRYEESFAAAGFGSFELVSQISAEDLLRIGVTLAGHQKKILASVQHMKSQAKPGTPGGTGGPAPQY
As to conditions: at 1 µM.

The target of experiment [7] is T4, Ephrin type-B receptor 4 (Homo sapiens). As to conditions: at 10 µM.
The target of experiment [8] is Receptor tyrosine-protein kinase erbB-4 (Homo sapiens) (UniProt Q15303). As to conditions: at 1 µM.
For experiment [9] the target is unchanged. As to conditions: at 10 µM.
In experiment [10] the target is Focal adhesion kinase 1 (Homo sapiens) (UniProt Q05397). As to conditions: at 1 µM.

In general, residual activity refers to the signal under treatment as a percentage of the control signal.

SMILES strings stand for the structures.

Receptor tyrosine-protein kinase erbB-4 (Homo sapiens), sequence (Q15303 whole entry): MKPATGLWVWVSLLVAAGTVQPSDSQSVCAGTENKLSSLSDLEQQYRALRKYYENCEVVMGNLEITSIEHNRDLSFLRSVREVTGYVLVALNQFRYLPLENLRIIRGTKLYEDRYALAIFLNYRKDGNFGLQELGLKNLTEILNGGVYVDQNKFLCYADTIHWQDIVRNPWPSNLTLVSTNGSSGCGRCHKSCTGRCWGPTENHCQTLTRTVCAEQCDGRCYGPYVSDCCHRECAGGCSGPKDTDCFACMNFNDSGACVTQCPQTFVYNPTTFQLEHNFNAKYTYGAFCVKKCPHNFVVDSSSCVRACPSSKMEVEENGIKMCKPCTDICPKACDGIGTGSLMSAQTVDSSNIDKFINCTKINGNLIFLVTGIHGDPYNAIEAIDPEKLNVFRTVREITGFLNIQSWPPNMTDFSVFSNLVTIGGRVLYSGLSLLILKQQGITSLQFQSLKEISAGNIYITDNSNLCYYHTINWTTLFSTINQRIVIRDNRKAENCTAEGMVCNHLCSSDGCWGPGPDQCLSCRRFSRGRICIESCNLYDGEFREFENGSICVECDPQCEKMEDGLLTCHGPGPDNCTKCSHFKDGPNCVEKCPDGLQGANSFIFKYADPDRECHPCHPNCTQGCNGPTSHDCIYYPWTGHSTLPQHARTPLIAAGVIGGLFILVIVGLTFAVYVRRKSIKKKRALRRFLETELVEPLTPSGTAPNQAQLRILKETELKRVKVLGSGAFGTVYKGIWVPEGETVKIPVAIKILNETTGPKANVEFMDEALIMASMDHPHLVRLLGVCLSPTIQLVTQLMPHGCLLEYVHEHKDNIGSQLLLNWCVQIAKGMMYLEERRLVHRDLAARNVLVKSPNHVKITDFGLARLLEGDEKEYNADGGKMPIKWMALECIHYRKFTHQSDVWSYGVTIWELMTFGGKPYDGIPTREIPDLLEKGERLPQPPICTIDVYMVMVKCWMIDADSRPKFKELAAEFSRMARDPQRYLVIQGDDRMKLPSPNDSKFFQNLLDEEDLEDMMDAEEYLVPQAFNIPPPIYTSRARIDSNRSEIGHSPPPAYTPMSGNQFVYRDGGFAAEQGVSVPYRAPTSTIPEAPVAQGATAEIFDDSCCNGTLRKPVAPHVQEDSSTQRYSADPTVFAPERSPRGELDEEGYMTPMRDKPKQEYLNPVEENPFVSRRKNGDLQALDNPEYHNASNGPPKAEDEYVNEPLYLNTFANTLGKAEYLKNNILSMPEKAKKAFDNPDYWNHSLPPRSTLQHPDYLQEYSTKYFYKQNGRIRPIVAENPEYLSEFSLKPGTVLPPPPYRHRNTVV
Focal adhesion kinase 1 (Homo sapiens), sequence (Q05397 2-1052 limits assumed): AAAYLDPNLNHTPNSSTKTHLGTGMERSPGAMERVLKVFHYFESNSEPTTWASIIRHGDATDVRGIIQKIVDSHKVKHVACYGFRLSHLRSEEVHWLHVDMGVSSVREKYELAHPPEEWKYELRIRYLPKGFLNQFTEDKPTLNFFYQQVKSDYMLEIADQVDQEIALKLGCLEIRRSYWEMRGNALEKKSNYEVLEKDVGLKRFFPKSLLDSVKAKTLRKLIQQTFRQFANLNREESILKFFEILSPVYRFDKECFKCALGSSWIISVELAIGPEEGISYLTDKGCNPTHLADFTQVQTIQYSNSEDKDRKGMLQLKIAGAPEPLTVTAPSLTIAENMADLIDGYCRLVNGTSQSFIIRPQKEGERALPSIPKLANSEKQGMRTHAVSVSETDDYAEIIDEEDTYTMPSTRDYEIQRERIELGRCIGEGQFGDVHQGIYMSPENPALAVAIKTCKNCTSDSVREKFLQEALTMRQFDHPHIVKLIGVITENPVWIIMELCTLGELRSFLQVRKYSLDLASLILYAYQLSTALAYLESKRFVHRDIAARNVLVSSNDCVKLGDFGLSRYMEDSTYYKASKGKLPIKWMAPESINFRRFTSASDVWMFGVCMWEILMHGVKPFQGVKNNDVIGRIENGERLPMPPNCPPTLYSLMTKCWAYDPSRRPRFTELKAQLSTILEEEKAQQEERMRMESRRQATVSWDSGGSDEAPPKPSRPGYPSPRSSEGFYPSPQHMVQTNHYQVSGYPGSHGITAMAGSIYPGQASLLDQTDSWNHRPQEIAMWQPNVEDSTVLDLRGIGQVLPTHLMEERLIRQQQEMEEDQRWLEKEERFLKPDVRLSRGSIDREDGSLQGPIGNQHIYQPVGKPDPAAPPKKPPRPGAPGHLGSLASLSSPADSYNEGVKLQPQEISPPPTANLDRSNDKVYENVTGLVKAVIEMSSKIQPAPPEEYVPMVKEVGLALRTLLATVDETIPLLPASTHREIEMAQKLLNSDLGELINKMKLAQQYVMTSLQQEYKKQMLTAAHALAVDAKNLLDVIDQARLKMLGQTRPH

In the case of `CCC(=O)Nc1ccc2ncnc(Nc3cccc(Br)c3)c2c1`, the residual activity in experiment [1] is 97%; in [2] it was 105%; in [3] it was 55%; in experiment [4] it was 111% (inactive); in experiment [5], 120%; in experiment [6], 81%. In addition, the residual activity in experiment [7] came to 57%; in experiment [8], 59%; in experiment [9], 58%; in experiment [10], 131%.

(Values after ChEMBL document CHEMBL2218924, “A broad activity screen in support of a chemogenomic map for kinase signalling research and drug discovery” (Biochem J, 2013).)
